According to PubChem BioAssay (Tox21):
Results filed as inconclusive are left out. Active and inactive are the calls of the source. Unless noted, the call rests on the fitted dose curve.

Tests used:
[1] = Nuclear factor erythroid 2-related factor 2/antioxidant responsive element (Nrf2/ARE) small molecule agonists: qHTS cell viability counter screen in human keratinocytes (AID 1919968; active means well fitted curve in the direction sought with a large enough effect in the repeat runs; an effect the other way counts as inactive or inconclusive; further: nearly all actives have a fitted effect of over 55% in size; further: potency means the concentration at half of the fitted maximal effect)
Method in brief: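 CellTiter-Fluor fluorescence, read 1 h after reagent, gave viability in the same wells as the ARE-luciferase assay. KeratinoSens cells (1,500/well) had 23 h compound exposure at 37 C/5% CO2 following 5 h plating.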

[2] = Nuclear factor erythroid 2-related factor 2/antioxidant responsive element (Nrf2/ARE) small molecule agonists: luciferase reporter gene qHTS assay in human keratinocytes (AID 1919969); further: nearly all actives have a fitted effect of over 35% in size; further: potency means the concentration at half of the fitted maximal effect
[3] = target: Gonadotropin-releasing hormone receptor (Homo sapiens) (UniProt P30968); assay: Human gonadotropin-releasing hormone receptor (GnRHR) small molecule agonists, calcium flux assay in GnRHR-HEK293 cells (AID 1920063); further: nearly all actives have a fitted effect of over 35% in size
Method in brief: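 Agonist mode: compounds at 15 concentrations, in triplicate, went onto calcium dye-loaded GnRHR-HEK293 cells. Intracellular calcium was then followed as 480/540 nm fluorescence at 1 s intervals over 3 min.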

[4] = target: KiSS-1 receptor (Homo sapiens) (UniProt Q969F8); assay: Human kisspeptin (KISS1R) small molecule agonists, calcium flux assay in KISS1R-HEK293 cells (AID 1920064; active means well fitted curve in the direction sought with a large enough effect in the repeat runs; an effect the other way counts as inactive or inconclusive)
Method in brief: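 Agonist mode: intracellular calcium rise tracked at 1 s intervals over 3 min (480/540 nm) immediately after compound addition to dye-loaded KISS1R-HEK293 stable cells. Each compound tested at 15 concentrations in triplicate.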

[5] = G protein-coupled receptor (GPCR) small molecule agonists, calcium flux assay: HEK293 wild type cell line counter screen (AID 1920065)
Method in brief: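 Calcium flux counter screen: compound added in agonist mode at 15 concentrations in triplicate to dye-loaded parental HEK293 cells. Fluorescence (480/540) read kinetically for 3 min; ATP served as positive control.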

[6] = p53 small molecule agonists, cell-based qHTS assay with human liver microsomes (AID 1963577);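 further: p53 response element beta-lactamase reporter cells with liver microsomes plus NADPH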
Method in brief: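 HLM-supplemented p53RE-bla reporter assay: 16 h compound exposure at 37 C, microsomes and NADPH each 0.5 mg/mL final, read by fluorescence intensity.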

[7] = p53 small molecule agonists, cell-based qHTS assay with rat liver microsomes (AID 1963578)
Method in brief: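 Quantitative HTS of the Tox21 10K library: p53RE-bla cells, rat liver microsomes plus NADPH at 0.5 mg/mL final each, 16 h at 37 C, beta-lactamase fluorescence detection.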

[8] = p53 small molecule agonists, cell-based qHTS assay with human liver microsomes: qHTS cell viability counter screen (AID 1963579); further: nearly all actives have a fitted effect of over 45% in size; further: potency means the concentration at half of the fitted maximal effect
Method in brief: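 Viability of p53RE-bla cells is measured as CellTiter-Glo luminescence following a 16 h, 37 C incubation with compound, liver microsomes from human donors and NADPH.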

[9] = p53 small molecule agonists, cell-based qHTS assay: qHTS cell viability counter screen (AID 1963581); further: nearly all actives have a fitted effect of over 45% in size
Method in brief: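 Counter screen read by CellTiter-Glo luminescence (ATP content, 30 min at room temperature), run in the same wells as the beta-lactamase reporter read. HCT-116 p53RE-bla cells saw compounds for 16 h at 37 C.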

[10] = p53 small molecule agonists, cell-based qHTS assay (AID 1963582; active means well fitted activation curve with a large enough effect in the signal ratio in the repeat runs, not every such curve was filed as active; the % refers to the signal ratio)
Method in brief: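 Read-out is beta-lactamase FRET fluorescence after 2 h at room temperature with LiveBLAzer B/G substrate. p53 response element-bla cells were treated 16 h at 37 C with compounds in DMSO, added 5 h after seeding.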

[11] = target: 5-hydroxytryptamine receptor 2A (Homo sapiens) (UniProt P28223); assay: 5-hydroxytryptamine receptor 2A (HTR2A) small molecule antagonists, cell-based qHTS assay (AID 1963586); further: nearly all actives have a fitted effect of over 45% in size
Method in brief: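 CHO cells stably expressing human HTR2A were plated for 18 h at 37 C, then loaded with calcium dye for 1 h. Compounds were preincubated 5 min at room temperature before DOI (4 nM solution) was added. Kinetic fluorescence was read for 3 min.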

[12] = target: 5-hydroxytryptamine receptor 2A (Homo sapiens) (UniProt P28223); assay: 5-hydroxytryptamine receptor 2A (HTR2A) small molecule agonists, cell-based qHTS assay (AID 1963587); further: nearly all actives have a fitted effect of over 30% in size
Method in brief: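 Kinetic calcium-flux fluorescence (2 min, 1 sec intervals) after compound addition in agonist mode. HTR2A-CHO cells were cultured 18 h, then dye-loaded 1 h at 37 C.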

[13] = target: Muscarinic acetylcholine receptor M1 (Homo sapiens) (UniProt P11229); assay: Cholinergic receptor muscarinic 1 (CHRM1) small molecule antagonists, cell-based qHTS assay (AID 1963588); further: nearly all actives have a fitted effect of over 40% in size
Method in brief: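 Compounds were tested at 15 concentrations in three independent runs. Dye-loaded CHRM1-CHO cells were exposed 5 min at room temperature before stimulation by acetylcholine added at 50nM. Intracellular calcium was read kinetically on FDSS for 3 min.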

[14] = target: Muscarinic acetylcholine receptor M1 (Homo sapiens) (UniProt P11229); assay: Cholinergic receptor muscarinic 1 (CHRM1) small molecule agonists, cell-based qHTS assay (AID 1963589); further: nearly all actives have a fitted effect of over 35% in size
Method in brief: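 Agonist-mode calcium-flux screen: compounds at 15 concentrations, three independent runs, were pin-transferred onto dye-loaded human CHRM1-CHO cells. Fluorescence was then recorded kinetically every second over minutes.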

[15] = cAMP Responsive Elements (CRE) small molecule agonists, cell-based qHTS assay (AID 1963590)
Method in brief: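 Agonist mode: compound added to CRE-bla HEK 293T cells (2,000/well, 18 h after plating) for 3 h at 37 C/5% CO2. Reporter activity detected via FRET beta-lactamase substrate, 2 h room-temperature loading.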

[16] = target: D(2) dopamine receptor (Homo sapiens) (UniProt P14416); assay: Dopamine D2 receptor (DRD2) small molecule antagonists, cell-based qHTS assay (AID 1963595; active means well fitted inhibition curve with a large enough effect in the signal ratio in the repeat runs, with a control signal flat; the % refers to the signal ratio; further: potency means the concentration at half of the fitted maximal effect)
Method in brief: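 HTRF cAMP read-out at 665 and 620 nm emission (340 nm excitation). Antagonist mode: compounds were tested against 12 nM quinpirole in DRD2-HEK293 cells, with 200 nM NKH477 raising cAMP and 0.1 mM Ro20-1724 blocking its breakdown.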

[17] = cAMP Responsive Elements (CRE) small molecule antagonists, cell-based qHTS assay (AID 1963591; active means well fitted inhibition curve with a large enough effect in the signal ratio in the repeat runs, not every such curve was filed as active; the % refers to the signal ratio)
Method in brief: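 Antagonist mode: compounds are added alongside the adenylyl cyclase activator NKH477 (0.25 uM final) to CRE-bla HEK293T cells for 3 h. LiveBLAzer FRET substrate, 2 h at room temperature, reports bla expression.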

[18] = target: Beta-2 adrenergic receptor (Homo sapiens) (UniProt P07550); assay: Adrenergic beta2 receptor (ADRB2) small molecule antagonists, cell-based qHTS assay (AID 1963592); further: series mostly up to about 92 µM; nearly all actives have a fitted effect of over 50% in size
Method in brief: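 Assay format: CHO-ADRB2 cells, 18-20hr seeding at 37C/5% CO2, then compound plus 1nM isoproterenol agonist mix for 0.5hr RT. Homogeneous time-resolved fluorescence cAMP detection after 1hr, expressed as 665/615 nm ratio.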

[19] = target: D(2) dopamine receptor (Homo sapiens) (UniProt P14416); assay: Dopamine D2 receptor (DRD2) small molecule agonists, cell-based qHTS assay (AID 1963594); further: nearly all actives have a fitted effect of over 35% in size
Method in brief: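 cAMP accumulation in DRD2-HEK293 cells measured by HTRF after 1 h detection; compounds added 10 min before NKH477 (200nM […]) forskolin-analogue stimulation, 30 min at room temperature, with Ro20-1724 present at 0.1 mM final.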
On the % scale 0 is the no-effect control and ±100 the full control effect.

Chain of KiSS-1 receptor (Homo sapiens) (Q969F8 whole entry, looked up): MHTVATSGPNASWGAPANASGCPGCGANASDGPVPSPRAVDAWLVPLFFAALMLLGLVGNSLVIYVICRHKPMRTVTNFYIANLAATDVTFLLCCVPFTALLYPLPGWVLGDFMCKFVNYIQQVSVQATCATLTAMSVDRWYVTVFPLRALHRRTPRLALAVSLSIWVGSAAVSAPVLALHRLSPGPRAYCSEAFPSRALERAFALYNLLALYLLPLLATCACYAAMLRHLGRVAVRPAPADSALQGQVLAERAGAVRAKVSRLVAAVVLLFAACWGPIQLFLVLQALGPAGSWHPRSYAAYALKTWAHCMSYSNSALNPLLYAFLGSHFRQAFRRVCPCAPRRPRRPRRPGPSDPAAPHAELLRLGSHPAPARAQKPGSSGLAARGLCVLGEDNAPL
Chain of D(2) dopamine receptor (Homo sapiens) (P14416 whole entry, looked up): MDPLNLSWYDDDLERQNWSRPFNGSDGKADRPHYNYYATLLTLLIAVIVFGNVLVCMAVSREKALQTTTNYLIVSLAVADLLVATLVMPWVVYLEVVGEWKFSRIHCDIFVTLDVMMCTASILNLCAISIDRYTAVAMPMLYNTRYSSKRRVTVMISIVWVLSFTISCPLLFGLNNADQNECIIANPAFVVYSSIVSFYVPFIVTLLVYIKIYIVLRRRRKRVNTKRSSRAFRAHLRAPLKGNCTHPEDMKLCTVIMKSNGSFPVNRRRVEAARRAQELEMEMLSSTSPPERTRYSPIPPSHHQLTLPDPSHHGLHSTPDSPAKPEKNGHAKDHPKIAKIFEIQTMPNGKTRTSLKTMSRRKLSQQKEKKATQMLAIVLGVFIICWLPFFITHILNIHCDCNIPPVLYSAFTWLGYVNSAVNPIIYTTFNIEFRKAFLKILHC
Chain of Gonadotropin-releasing hormone receptor (Homo sapiens) (P30968 whole entry, looked up): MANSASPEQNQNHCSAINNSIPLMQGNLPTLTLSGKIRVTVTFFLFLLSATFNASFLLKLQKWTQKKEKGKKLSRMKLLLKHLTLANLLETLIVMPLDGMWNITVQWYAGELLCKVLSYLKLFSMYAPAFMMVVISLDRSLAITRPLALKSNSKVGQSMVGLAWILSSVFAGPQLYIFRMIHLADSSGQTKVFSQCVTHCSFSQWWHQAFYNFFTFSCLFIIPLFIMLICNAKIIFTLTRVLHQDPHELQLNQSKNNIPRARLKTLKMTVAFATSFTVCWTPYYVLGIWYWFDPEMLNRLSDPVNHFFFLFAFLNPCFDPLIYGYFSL
Chain of Muscarinic acetylcholine receptor M1 (Homo sapiens) (P11229 whole entry, looked up): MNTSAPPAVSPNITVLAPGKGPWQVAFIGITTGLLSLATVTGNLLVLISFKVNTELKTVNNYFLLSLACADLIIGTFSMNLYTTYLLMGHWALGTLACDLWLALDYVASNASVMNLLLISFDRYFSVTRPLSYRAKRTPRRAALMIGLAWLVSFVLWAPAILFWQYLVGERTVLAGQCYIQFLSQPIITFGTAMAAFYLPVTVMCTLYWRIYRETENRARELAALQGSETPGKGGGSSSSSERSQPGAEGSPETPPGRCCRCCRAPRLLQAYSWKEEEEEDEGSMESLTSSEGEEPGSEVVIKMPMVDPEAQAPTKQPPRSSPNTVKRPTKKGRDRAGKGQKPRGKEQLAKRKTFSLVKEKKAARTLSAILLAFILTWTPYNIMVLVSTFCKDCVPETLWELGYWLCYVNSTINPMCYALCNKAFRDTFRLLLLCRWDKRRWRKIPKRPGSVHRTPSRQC
Chain of Beta-2 adrenergic receptor (Homo sapiens) (P07550 whole entry, looked up): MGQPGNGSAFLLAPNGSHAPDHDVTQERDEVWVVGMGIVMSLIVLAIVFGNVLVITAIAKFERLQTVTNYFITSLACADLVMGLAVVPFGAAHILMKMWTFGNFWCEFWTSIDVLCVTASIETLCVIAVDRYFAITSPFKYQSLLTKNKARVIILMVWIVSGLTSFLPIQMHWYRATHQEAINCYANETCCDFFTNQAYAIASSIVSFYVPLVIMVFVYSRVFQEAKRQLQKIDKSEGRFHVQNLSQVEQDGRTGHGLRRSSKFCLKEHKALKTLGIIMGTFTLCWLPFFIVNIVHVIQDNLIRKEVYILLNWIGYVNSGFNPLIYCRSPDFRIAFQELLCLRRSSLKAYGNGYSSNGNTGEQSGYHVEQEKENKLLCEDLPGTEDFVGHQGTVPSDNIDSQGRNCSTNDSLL
Chain of 5-hydroxytryptamine receptor 2A (Homo sapiens) (P28223 whole entry, looked up): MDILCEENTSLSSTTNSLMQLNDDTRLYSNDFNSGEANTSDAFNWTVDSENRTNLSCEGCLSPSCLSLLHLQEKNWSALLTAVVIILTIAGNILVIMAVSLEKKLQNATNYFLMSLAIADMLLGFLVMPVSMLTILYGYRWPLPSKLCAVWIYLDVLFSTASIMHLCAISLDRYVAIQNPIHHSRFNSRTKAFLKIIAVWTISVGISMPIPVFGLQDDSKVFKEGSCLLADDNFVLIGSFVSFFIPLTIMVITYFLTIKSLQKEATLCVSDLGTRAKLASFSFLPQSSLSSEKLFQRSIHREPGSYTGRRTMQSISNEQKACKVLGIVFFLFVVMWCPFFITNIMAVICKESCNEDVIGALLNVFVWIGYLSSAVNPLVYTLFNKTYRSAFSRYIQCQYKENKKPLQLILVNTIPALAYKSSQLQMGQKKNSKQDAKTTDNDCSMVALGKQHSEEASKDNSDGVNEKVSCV

COC(=O)[C@H]1[C@H]2C[C@@H]3c4[nH]c5cc(OC)ccc5c4CCN3C[C@H]2C[C@@H](OC(=O)COc2ccc(OC)cc2)[C@@H]1OC
inactive: Potency [1] | Potency [2] | Potency [3] | outcome [4] | outcome [5] | Potency [6] | Potency [7] | Potency [8] | Potency [9] | Potency [10] | Potency [11] | Potency [12] | Potency [13] | Potency [14] | Potency [15] | Potency [16]

CC(=O)C1CCCCC1=O (centres undefined)
inactive: Potency [1] | Potency [2] | Potency [3] | outcome [4] | outcome [5] | Potency [6] | Potency [7] | Potency [8] | Potency [9] | Potency [10] | Potency [11] | Potency [13] | Potency [14] | Potency [15] | Potency [17] | Potency [18] | Potency [19] | Potency [16]

O=CN1CCCCC1
inactive: Potency [1] | Potency [2] | Potency [3] | outcome [4] | outcome [5] | Potency [6] | Potency [7] | Potency [8] | Potency [9] | Potency [10] | Potency [11] | Potency [12] | Potency [13] | Potency [14] | Potency [15] | Potency [17] | Potency [18] | Potency [19] | Potency [16]

NC(=O)c1ccncc1
inactive: Potency [1] | Potency [2] | Potency [3] | outcome [4] | outcome [5] | Potency [6] | Potency [7] | Potency [8] | Potency [9] | Potency [10] | Potency [11] | Potency [12] | Potency [13] | Potency [14] | Potency [15] | Potency [17] | Potency [18] | Potency [19] | Potency [16]

COc1cc(C(C)C)ccc1C
inactive: activity change, negative = cytotoxicity [1] 2.71% [at 19 µM] | activity, positive = activation [2] 17.4% [at 19 µM] | activity change [3] 0.369% [at 11.8 µM, hits give high values] | activation [4] 3.09% [at 15.8 µM] | activation [5] -0.338% [at 11.8 µM] | activation [6] -9.12% [at 13.5 µM] | activation [7] 0.156% [at 13.6 µM] | activity change, negative = cytotoxicity [8] -0.449% [at 13.5 µM] | activity change, negative = cytotoxicity [9] -2.99% [at 13.5 µM] | activation [10] -3.2% [at 13.5 µM] | activity, negative = inhibition [11] -13.4% [at 12.7 µM] | activation [12] 0.168% [at 15.9 µM] | activity, negative = inhibition [13] 8.74% [at 12.6 µM] | activation [15] -1.07% [at 19 µM] | activity change, negative = inhibition [17] -0.604% [at 18.9 µM] | activation [19] -1.89% [at 19 µM] | activity change, negative = inhibition [16] 15.4% [at 18.9 µM]

O=C(CO)[C@@H](O)[C@H](O)[C@@H](O)CO
inactive: Potency [1] | Potency [2] | Potency [3] | outcome [4] | outcome [5] | Potency [6] | Potency [7] | Potency [8] | Potency [9] | Potency [10] | Potency [11] | Potency [12] | Potency [13] | Potency [14] | Potency [18] | Potency [19] | Potency [16]

CC/C=C\CCOC(C)=O
inactive: Potency [1] | Potency [2] | Potency [3] | outcome [4] | outcome [5] | Potency [6] | Potency [7] | Potency [8] | Potency [9] | Potency [10] | Potency [12] | Potency [13] | Potency [14] | Potency [15] | Potency [17] | Potency [18] | Potency [19] | Potency [16]

CN1C(=O)CC(c2ccccc2)C1=O (centres undefined)
inactive: Potency [1] | Potency [2] | Potency [3] | outcome [4] | outcome [5] | Potency [6] | Potency [7] | Potency [8] | Potency [9] | Potency [10] | Potency [11] | Potency [12] | Potency [13] | Potency [14] | Potency [15] | Potency [17] | Potency [18] | Potency [19] | Potency [16]

C[n+]1cc2c3c(ccc2c2ccc4cc5c(cc4c21)OCO5)OCO3
inactive: activity change [3] 3.58% [at 11.8 µM, hits give high values] | activation [4] 0.698% [at 15.8 µM] | activation [5] 3.71% [at 11.8 µM] | activation [6] -8.2% [at 13.5 µM] | activation [7] -6.71% [at 13.6 µM] | activity change, negative = cytotoxicity [9] -21.2% [at 13.5 µM] | activation [10] -0.417% [at 13.5 µM] | activity, negative = inhibition [11] 8.48% [at 12.7 µM] | activation [12] 10.7% [at 15.9 µM] | activity, negative = inhibition [13] -0.831% [at 12.6 µM] | activation [14] 0.0411% [at 15.8 µM]
active: Potency [1] 1.64 µM | Potency [2] 1.46 µM | Potency [8] 9.73 µM | Potency [16] 13 µM

Nc1cccc(S(=O)(=O)O)c1
inactive: Potency [1] | Potency [2] | Potency [3] | outcome [4] | outcome [5] | Potency [6] | Potency [7] | Potency [8] | Potency [9] | Potency [10] | Potency [11] | Potency [12] | Potency [13] | Potency [14] | Potency [15] | Potency [17] | Potency [16]

CC(=O)Nc1ccc(S(N)(=O)=O)cc1
inactive: Potency [1] | Potency [2] | Potency [3] | outcome [4] | outcome [5] | Potency [6] | Potency [7] | Potency [8] | Potency [9] | Potency [10] | Potency [11] | Potency [12] | Potency [13] | Potency [14] | Potency [15] | Potency [17] | Potency [18] | Potency [16]

ClC1=C(Cl)C1(Cl)Cl
inactive: Potency [1] | Potency [2] | Potency [3] | outcome [4] | outcome [5] | Potency [6] | Potency [7] | Potency [8] | Potency [9] | Potency [10] | Potency [11] | Potency [12] | Potency [14] | Potency [15] | Potency [17] | Potency [18] | Potency [19] | Potency [16]

Cc1ccnc(N)c1
inactive: Potency [1] | Potency [2] | Potency [3] | outcome [4] | outcome [5] | Potency [6] | Potency [7] | Potency [8] | Potency [9] | Potency [10] | Potency [11] | Potency [13] | Potency [14] | Potency [15] | Potency [17] | Potency [18] | Potency [19] | Potency [16]
